Our source for the Potency and activity change, negative = inhibition values is PubChem BioAssay (Tox21).

Records with an inconclusive call do not appear. A call without a number means that no potency is given here. A number with no mark means an inactive call. The source made the active and inactive calls. Calls come from the whole dose curve.

The experiment is described as follows: qHTS assay to identify small molecule antagonists of the sonic hedgehog signaling (Shh) pathway (AID 1259369). Note: nearly all actives have a fitted effect of over 45% in size. Conditions: NIH/3T3 Gli1-Luc reporter, Shh antagonist, luminescence 24 h; series mostly up to 92.4 µM. An excerpt: U.S. Tox21 Program National Center for Advancing Translational Sciences [NCATS] NIH Chemical Genomics Center [NCGC] U.S. Environmental Protection Agency [EPA] National Institutes of Environmental Health Sciences [NIEHS] National Toxicology Program [NTP] U.S. Food and Drug Administration [FDA] Tox21 Assay Overview: The sonic hedgehog (Shh) pathway is essential for normal embryonic development. Dysregulation of the Shh pathway can cause severe developmental defects in organs. Therefore chemicals that interfere with the pathway are potential developmental toxicants. A cell line designated 3T3Gli1-Luc (DMB/OARSA/CFSAN/FDA, Laurel, MD), a NIH/3T3 derived clone containing stably integrated Gli1-Luc reporter is used to detect chemical interference of the Shh pathway, by changes in the expression of the firefly Luc gene under the control of the Gli1 transcriptional response element. This cell line was used to screen Tox21 libraries for identifying and prioritizing the potential developmental toxicants that interfere Shh pathway. Conditioned medium-stimulated mode was used to screen for chemicals inhibiting Shh signaling.
Tox21 Assay Protocol Summary: 3T3 Gli1-Luc cells were dispensed at 2,000 per well in 5uL of culture medium into white solid bottom 1536-well plates (Greiner Bio-One, Monroe, NC) using a Multidrop Combi (Thermo Scientific, Waltham, MA) dispenser. The assay plates were incubated at 37 C and 5% CO2 for 4hr, and then 23nL of compounds dissolved in DMSO and positive control were transferred using a Pintool station (Wako, San Diego, CA). The compound transfer was followed by the addition of 1ul conditioned medium or assay buffer using two separate tips of Flying Reagent Dispenser (FRD, Aurora Discovery, San Diego, CA). The assay plates were incubated at 37C and 5% CO2 for 24hr. For luciferase read, 4uL of Amplite Luciferase reporter gene assay reagent (AAT Bioquest, Inc. Sunnyvale, CA) was added to each well of the assay plates using FRD and incubated at room temperature for 30min. The luminescence signal was measured using a ViewLux plate reader (Perkin Elmer, Shelton, CT).
Background: qHTS replaces the single test concentration by a dilution series.
Regarding `O=C(O)Cc1cn(-c2ccccc2)nc1-c1ccc(Cl)cc1`, the Potency entry was “inactive”.

For `CCCCCCCCC1CCC(=O)O1` (stereo not given), the Potency result was “inactive”. Take `C=C(C)C(=O)OCCN(CC)CC`: the Potency result was “inactive”.

`CNS(=O)(=O)CCc1ccc2[nH]cc(C3CCN(C)CC3)c2c1`: the Potency entry was “inactive”.

`c1ccc2c(c1)ccc1c3ccccc3ccc21`: the Potency result was “inactive”. Regarding `CCCCCCCC/C=C\CCCCCCCC(=O)OCCCC`, the activity change, negative = inhibition was 17.1% [at 19 µM]. As to `O=C(CCN1CCN(CCO)CC1)N1c2ccccc2Sc2ccc(C(F)(F)F)cc21`, the Potency entry is “inactive”.

For `CCCCCCCCCC(C)=O`, the Potency result was “inactive”. In the case of `Cc1cccc(C)c1OCC(C)N` (stereo not given), the Potency result is “inactive”. On the same count and under the same terms, for `O=C1CC(c2ccc(Cl)cc2)CC(=O)N1` the value was “inactive”; for `CN(C)c1ccc(C=O)cc1`, “inactive”; for `CC1=C(C(=O)O)N2C(=O)[C@@H](NC(=O)[C@H](N)c3ccc(O)cc3)[C@H]2SC1`, “inactive”. The same measure, in the same setting: for `COc1ccc2nc(SCc3ncc(C)c(OC)c3C)[nH]c2c1` the value was “inactive”. In the case of `C[Si](C)=O`, the activity change, negative = inhibition was 4.44% [at 8.39 µM]. For the molecule `CCCOC(OCCC)OCCC`, the Potency entry is “inactive”. Consider `On1nnc2ccccc21`, for which the Potency entry is “inactive”. For `CC(=O)CCCCn1c(=O)c2c(ncn2C)n(C)c1=O`, the Potency result is “inactive”. The same measure, in the same setting: the value for `CC(C)C[C@H](NC(=O)CNC(=O)[C@H](Cc1ccc(O)cc1)NC(=O)[C@H](CO)NC(=O)[C@H](Cc1c[nH]c2ccccc12)NC(=O)[C@H](Cc1cnc[nH]1)NC(=O)[C@@H]1CCC(=O)N1)C(=O)N[C@@H](CCCN=C(N)N)C(=O)N1CCC[C@H]1C(=O)NCC(N)=O` (stereo in doubt) was “inactive”; that for `CC1(C)S[C@@H]2[C@H](N=CN3CCCCCC3)C(=O)N2[C@H]1C(=O)O` was “inactive”; that for `C[C@H](N)[C@H](O)c1cccc(O)c1` was “inactive”. For `C=C(C)C(=O)OCC(C)(C)COC(=O)C(=C)C`, the Potency result is “inactive”. Still for that read-out and setting: for `Cc1ccsc1/C=C/C1=NCCCN1C` the value was “inactive”; for `CCC(C=O)CC`, “inactive”.

Turning to `CC(CO)c1ccccc1` (stereo not given), the Potency entry was “inactive”. Same read-out and setting: the value for `CCN1CCc2nc(N)oc2CC1` was “inactive”; that for `CC(=O)Nc1ccc(S(=O)(=O)Cl)cc1` was “inactive”; that for `COCCOC(=O)C1=C(C)NC(C)=C(C(=O)OC(C)C)C1c1cccc([N+](=O)[O-])c1` (stereo not given) was “inactive”. The same measure, in the same setting: for `CCN(C)C(=O)Oc1cccc([C@H](C)N(C)C)c1` the value was “inactive”; for `OCCCCC(O)CO` (stereo not given), “inactive”; for `Cc1ccc2c(c1)OCC(=O)CO2`, “inactive”. On the same count and under the same terms, the value for `O=C(CCNNC(=O)c1ccncc1)NCc1ccccc1` was “inactive”; that for `CC(=O)NCCCCCC(=O)O` was “inactive”; that for `C=C(C)C1CCC(C)(O)CC1` (stereo not given) was “inactive”. Consider `O=C(NCCc1c[nH]c2ccccc12)c1cccnc1`, for which the Potency result was “inactive”. Regarding `Cc1ccc(S(=O)(=O)O)c(C)c1`, the Potency entry was “inactive”. The same measure, in the same setting: for `COc1ccc2c(c1)C(=O)N(CCc1ccc(S(=O)(=O)NC(=O)NC3CCCCC3)cc1)C(=O)C2(C)C` the value was “inactive”; for `O=S(=O)(O)CCN1CCN(CCO)CC1`, “inactive”. `Cc1nc2n(c(=O)c1CCN1CCC(c3noc4cc(F)ccc34)CC1)CCC[C@H]2O`: the activity change, negative = inhibition was -4.73% [at 19 µM]. Take `O=C(O)c1cc(Br)c(O)c(Br)c1`: the Potency entry was “inactive”. Same read-out and setting: the value for `CC1COc2ccccc2N1` (stereo not given) was “inactive”.
